Data taken from PubChem BioAssay (EPA / NIEHS).
Records with an inconclusive call do not appear. Activity calls are given as the source filed them. Rule for the calls: active = hit-call score of the fitted dose curve at least 0.9, where 1 is the maximum; inconclusive = response in the unintended direction; inactive = score below 0.9.

Experiments:
[1] = biological target: Cellular tumor antigen p53 (Homo sapiens) (UniProt P04637); experiment: TOX21_p53_BLA_p2_ratio: Tox21 HCT-116 p53 Agonism Beta-lactamase Assay, Ratio, Phase 2 (AID 2283592)
Outline: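 HCT-116 cells with p53-responsive beta-lactamase reporter, 4000 cells/well, preincubated 5 h, then compound in DMSO (217-fold dilution) for 16 h at 37C. CCF4-AM substrate 2 h at room temperature; 460/530 nm emission ratio fitted upward versus DMSO.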

[2] = TOX21_p53_BLA_p4_viability: Viability Assessment in the Tox21 HCT-116 p53 Agonism Beta-lactamase Assay, Phase 4 (AID 2283597);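 note: hits lower the luminescence signal meaning cytotoxicity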
Outline: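 HCT-116 p53-bla cells, 4000/well, dosed after 5 h attachment and incubated 16 h at 37 °C, 5% CO2. Viability from CellTiter-Glo ATP luminescence after 30 min at room temperature, taken after the beta-lactamase read; loss of signal indicates cytotoxicity.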

[3] = biological target: Cellular tumor antigen p53 (Homo sapiens) (UniProt P04637); experiment: TOX21_p53_BLA_p5_ratio: Tox21 HCT-116 p53 Agonism Beta-lactamase Assay, Ratio, Phase 5 (AID 2283599)
Outline: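 Beta-lactamase reporter ratio (blue 460 nm over green 530 nm, 405 nm excitation) after 2 h CCF4-AM loading, in HCT-116 cells exposed 16 h at 37 C to compounds pinned at 217-fold dilution. Increases relative to DMSO baseline scored.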

[4] = TOX21_p53_BLA_p5_viability: Viability Assessment in the Tox21 HCT-116 p53 Agonism Beta-lactamase Assay, Phase 5 (AID 2283600)
Outline: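 HCT-116 p53 beta-lactamase reporter cells, 4000/well, were exposed to compound (pin transfer, 217-fold dilution) for 16 hours at 37C. Cellular ATP was read by CellTiter-Glo luminescence after 30 min at room temperature.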

[5] = biological target: Cellular tumor antigen p53 (Homo sapiens) (UniProt P04637); experiment: TOX21_p53_BLA_p3_ratio: Tox21 HCT-116 p53 Agonism Beta-lactamase Assay, Ratio, Phase 3 (AID 2283596)
Outline: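 HCT116 p53-bla cells (4000/well) given compound in DMSO (217-fold dilution) after 5 h, incubated 16 h at 37C. CCF4-AM substrate 2 h at room temperature; 460/530 nm emission ratio, gain fitted against DMSO.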

[6] = biological target: Cellular tumor antigen p53 (Homo sapiens) (UniProt P04637); experiment: TOX21_p53_BLA_p4_ratio: Tox21 HCT-116 p53 Agonism Beta-lactamase Assay, Ratio, Phase 4 (AID 2283601)
Outline: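 Signal is the blue/green (460nm/530nm) ratio of cleaved versus uncleaved CCF4-AM substrate, read after 2 h substrate loading. Cells were HCT116 carrying the p53-responsive beta-lactamase reporter, dosed 16 h at 37C, 5% CO2; CellTiter-Glo measured in parallel.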

Measured: outcome

Cellular tumor antigen p53 (Homo sapiens), sequence (P04637 whole entry, looked up): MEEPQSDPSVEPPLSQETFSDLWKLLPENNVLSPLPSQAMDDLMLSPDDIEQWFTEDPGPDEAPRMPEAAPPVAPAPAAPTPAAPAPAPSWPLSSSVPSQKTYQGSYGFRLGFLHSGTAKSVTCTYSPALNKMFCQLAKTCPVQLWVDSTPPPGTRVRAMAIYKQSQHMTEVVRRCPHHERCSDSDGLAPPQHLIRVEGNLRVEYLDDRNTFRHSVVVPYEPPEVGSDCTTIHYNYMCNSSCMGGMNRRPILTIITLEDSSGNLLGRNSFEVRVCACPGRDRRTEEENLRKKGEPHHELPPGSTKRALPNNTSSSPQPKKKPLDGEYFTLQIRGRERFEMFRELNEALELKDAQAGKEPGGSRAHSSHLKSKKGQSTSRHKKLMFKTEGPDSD

CCCn1c(=O)[nH]c(=O)c2[nH]cnc21
inactive: [1] | [2] | [3] | [4]

O=C[C@H](O)[C@@H](O)[C@H](O[C@H]1O[C@H](CO)[C@@H](O[C@H]2O[C@H](CO)[C@@H](O)[C@H](O)[C@H]2O)[C@H](O)[C@H]1O)[C@H](O)CO
inactive: [1] | [2] | [3]

CO/N=C(\C(=O)N[C@@H]1C(=O)N2C(C(=O)O)=C(C[N+]3(C)CCCC3)CS[C@H]12)c1csc(N)n1
inactive: [1] | [5] | [6]

CCCn1cc[n+](C)c1C
inactive: [1] | [2]

Cc1cc(OI)c(C(C)C)cc1-c1cc(C(C)C)c(OI)cc1C
inactive: [1] | [5] | [6]

CCN(CC)C(=O)[C@]1(c2ccccc2)C[C@@H]1CN
inactive: [1] | [2] | [3] | [4] | [6]

COc1ccc([C@@H]2CC(=O)c3c(O)cc(O[C@@H]4O[C@H](CO[C@@H]5O[C@@H](C)[C@H](O)[C@@H](O)[C@H]5O)[C@@H](O)[C@H](O)[C@H]4O)cc3O2)cc1O
inactive: [1] | [2] | [3] | [4] | [6]
